Molecules are shown by their SMILES. Out of some 30,000 compounds screened, about 580 (1.9%) were called active. The sample as a whole holds a higher share of actives than the screen did. A number with no mark means an inactive call. No stated cut-off is given here; in the data, active means inhibition above about 43%; inactive means the rest.

This assay deals with Serine/threonine-protein kinase ULK1 (Homo sapiens) (UniProt O75385). The assay is described as follows: ULK1 kinase inhibitors, primary screen, biochemical, AlphaScreen (AID 1259251).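 Further: 0% = median of compound wells and 100% = no enzyme.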 As to conditions: AlphaScreen Atg13 phosphorylation by ULK1, luminescence; at 5.96 µM; active compounds read high.
Sequence of Serine/threonine-protein kinase ULK1 (Homo sapiens) (O75385 whole entry, looked up): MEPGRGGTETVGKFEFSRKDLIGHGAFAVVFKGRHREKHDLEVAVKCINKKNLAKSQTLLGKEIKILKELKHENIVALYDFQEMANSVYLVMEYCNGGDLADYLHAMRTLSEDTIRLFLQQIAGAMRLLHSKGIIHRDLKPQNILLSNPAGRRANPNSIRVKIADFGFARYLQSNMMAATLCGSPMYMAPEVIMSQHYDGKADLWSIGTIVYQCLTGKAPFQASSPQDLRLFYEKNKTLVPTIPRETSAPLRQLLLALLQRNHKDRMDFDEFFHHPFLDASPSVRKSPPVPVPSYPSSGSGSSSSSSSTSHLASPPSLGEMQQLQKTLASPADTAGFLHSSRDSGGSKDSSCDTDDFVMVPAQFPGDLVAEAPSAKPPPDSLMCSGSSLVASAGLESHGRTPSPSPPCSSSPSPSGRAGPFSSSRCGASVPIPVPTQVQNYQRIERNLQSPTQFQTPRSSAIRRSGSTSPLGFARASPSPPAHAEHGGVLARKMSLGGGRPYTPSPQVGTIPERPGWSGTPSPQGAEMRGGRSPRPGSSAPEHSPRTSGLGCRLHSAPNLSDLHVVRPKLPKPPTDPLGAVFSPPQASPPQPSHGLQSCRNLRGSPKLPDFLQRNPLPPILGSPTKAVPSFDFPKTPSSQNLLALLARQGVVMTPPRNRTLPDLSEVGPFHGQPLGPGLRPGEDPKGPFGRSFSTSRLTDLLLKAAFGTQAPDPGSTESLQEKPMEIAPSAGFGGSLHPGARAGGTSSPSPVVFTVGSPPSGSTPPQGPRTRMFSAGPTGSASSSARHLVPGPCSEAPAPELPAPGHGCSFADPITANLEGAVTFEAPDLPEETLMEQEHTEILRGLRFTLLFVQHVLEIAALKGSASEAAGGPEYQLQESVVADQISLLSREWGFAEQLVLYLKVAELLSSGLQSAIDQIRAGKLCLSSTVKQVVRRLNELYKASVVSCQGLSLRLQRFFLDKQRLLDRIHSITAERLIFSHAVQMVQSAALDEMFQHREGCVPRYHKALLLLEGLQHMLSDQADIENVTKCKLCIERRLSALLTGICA
The term inhibition denotes the relative decrease from the control value, in per cent. `Cc1cc(NC2CC2)nc(N2CCCC2CO)n1` (stereo unspecified): the inhibition was -3.85%.

With `CN(C)c1cccc(Nc2nc3ccc(C(=O)Nc4ccc(N5CCOCC5)cc4)cc3s2)c1`, the inhibition is 24.1%.

On to `CNC(=O)c1ccccc1Nc1cc(Nc2ccc(N3CCOCC3)cc2OC)ncc1F`, for which the inhibition is 16.4%.

For the molecule `CCN(CC)CCNC(=O)c1ccc(Nc2cc(Nc3ccccc3C(=O)NC)c(C(F)(F)F)cn2)c(C)c1`, the inhibition was 88.5% (active).

For the molecule `N#Cc1cccc(-c2ccnc(Nc3ccc(N4CCOCC4)cc3)n2)c1`, the inhibition was 7.92%.

As to `Cc1ccc(-c2ncn(-c3ccc(Nc4ncc(F)c(-c5cccc(N6CCOCC6)c5)n4)cc3)n2)cn1`, the inhibition was -16.4%.

As to `O=C1NC(=S)NC(=O)C1=Cc1ccc(-c2ccc([N+](=O)[O-])c(Cl)c2)o1`, the inhibition was 24.2%.

For `CC(C)(C)NC(=O)N1CCCN(c2ccc(S(C)(=O)=O)cc2)CC1`, the inhibition is 6.31%.

Regarding `COc1ccc(-c2nc3ncnc(NCCN4CCOCC4)c3[nH]2)cc1`, the inhibition is 0.53%.

Regarding `c1ccc(CN2CCC(Nc3nc(NCc4ccc5c(c4)OCO5)nc4c3ncn4C3CCCCC3)CC2)cc1`, the inhibition is 1.3%.

As to `Cc1cnc(Nc2ccc(N3CCOCC3)cc2)nc1Nc1ccccc1-c1ncn[nH]1`, the inhibition was 70.3% (active).

On to `c1cncc(Nc2nccc(Nc3ccc(N4CCOCC4)cc3)n2)c1`, for which the inhibition was 10%.

Regarding `CNC(=O)c1cc(F)ccc1Nc1cc(Nc2ccc3c(c2)CCC(=O)N3)ncc1C(F)(F)F`, the inhibition was 85.8% (active).

Regarding `Cc1cnnn1-c1ccc(Nc2nccc(-c3cc(C#N)cc(N4CCOCC4)c3)n2)cc1`, the inhibition is 14.1%.

On to `O=C1CCCN1CCn1cnc2c(NCc3cccc(C(F)(F)F)c3)nc(Nc3nccc4ccccc34)nc21`, for which the inhibition is -5.58%.

`C/C(CC(=O)NC1CCCC1)=N\NC(=O)COc1cccc(C)c1`: the inhibition was -34.7%.

Consider `O=C(CNS(=O)(=O)c1ccc(Cl)cc1)OCC(=O)c1ccccc1`, for which the inhibition is 14.9%.

For the molecule `CNC(=O)c1ccccc1Nc1cc(Nc2ccc(C(=O)N(C)C)cc2)ncc1C(F)(F)F`, the inhibition is 86.4% (active).

On to `COc1ccc(CCNc2cc(NC3CCN(Cc4ccccc4)CC3)ncn2)cc1`, for which the inhibition was -6.44%.

For `CC(=O)c1cccc(-c2nccc(Nc3ccccc3)n2)c1`, the inhibition is -2.99%.

Take `O=C(Nc1ccc2[nH]ncc2c1)C1CCN(C(=O)[C@@H](O)c2ccccc2Cl)CC1`: the inhibition is 2.37%.

Turning to `Fc1cnc(Nc2ccc(N3CCNCC3)cc2)cc1-n1cnc(Nc2ccccc2)n1`, the inhibition is 90.4% (active).

On to `CC(C)(C)c1ccc(S(=O)(=O)NCc2nc(-c3ccncc3)n[nH]2)cc1`, for which the inhibition was 2.8%.

With `CNC(=O)c1cc(F)ccc1Nc1cc(Nc2ccc(NC(C)=O)cn2)ncc1C(F)(F)F`, the inhibition is 89% (active).

With `Cn1c(Nc2nc(NCc3cccc(C(F)(F)F)c3)c3ncn(C4CCCCC4)c3n2)nc2ccccc21`, the inhibition was 8.91%.

With `CC(=O)Nc1ccc(NC(=O)c2ccc(-c3ccc(C(N)=O)cc3)s2)cc1`, the inhibition is -5.71%.

Turning to `c1ccc(CN2CCC(Nc3ccnc(NC4CCN(Cc5ccccc5)CC4)n3)CC2)cc1`, the inhibition is -6.32%.

In the case of `COc1ccc(CNC(=O)c2c[nH]c3cc(-c4cn[nH]c4)ccc23)cc1`, the inhibition was -3.48%.

`COc1cc(Nc2cc(NC3CC3)ncn2)cc(OC)c1OC`: the inhibition was -5.2%.

On to `Cc1cnc(-c2c(C)nn(C)c2C)nc1NCCN1CCOCC1`, for which the inhibition was 3.9%.

Consider `C1=C2[C@@H](c3ccccc3)N3CCC[C@@H]3[C@H]3CCC[C@@]23OCC1`, for which the inhibition is -9.95%.

Consider `c1ccc(CN2CCC(Nc3nc(-c4ccccc4)nc4c3ncn4C3CCCCC3)CC2)cc1`, for which the inhibition was -30.6%.

For the molecule `COc1cccc(CNC(=O)Nc2ccc(-c3cn[nH]c3)cc2OC2CCC(O)C2)c1` (stereo unspecified), the inhibition was 2.68%.

For `O=C(NCc1cccnc1)c1cccc(Nc2ccc(N3CCOCC3)cc2)n1`, the inhibition was 5.75%.

`Cn1c(Nc2nc3ccc(C(=O)NCCO)cc3s2)nc2ccccc21`: the inhibition is 20.6%.

In the case of `CNC(=O)c1ccccc1Nc1ccnc(Nc2ccc(N3CCOCC3)cc2)c1`, the inhibition is 6.96%.

As for `N#Cc1cccc(C[C@H](N)c2nc3ccc(-c4ccncc4)cc3[nH]2)c1`, the inhibition was 7.99%.

In the case of `c1ccc(N2CCN(c3nc(NCCN4CCOCC4)c4ncn(C5CCCCC5)c4n3)CC2)nc1`, the inhibition is -0.56%.

As for `O=C(Nc1ccc2[nH]ncc2c1)[C@H]1C[C@@H](O)CN1C(=O)Cc1ccc(Br)cc1`, the inhibition is 5.77%.

With `COc1cc2nc(Nc3ccc(-n4ccnc4)cc3)nc(Nc3cc(OC)c(OC)c(OC)c3)c2cc1OC`, the inhibition is -15.5%.

Take `CCCN1CCc2c(sc(N)c2C(=O)OC)C1`: the inhibition was 7.44%.

The values above are taken from PubChem BioAssay AID1259251 (The Scripps Research Institute Molecular Screening Center, 2017).
